Data from PubChem BioAssay AID686979 (National Center for Advancing Translational Sciences (NCATS), 2013).
About 50,000 (12%) of roughly 420,000 compounds were called active. A call without a number means that no potency is given here. Not shown: some 26% with an inconclusive outcome. This is one part of a sample in which actives are shown more often than they occur. The call rests on the fitted dose curve; in most records, active means well fitted inhibition curve with a large enough effect; inconclusive means small, poorly fitted or top-dose-only effect; inactive means flat fitted curve, though single readings scatter.
Potency means the concentration at half of the fitted maximal effect.

Test: qHTS for Inhibitors of human tyrosyl-DNA phosphodiesterase 1 (TDP1): qHTS in cells in presence of CPT; further: nearly all actives have a fitted effect of over 55% in size
Conditions: chicken DT40 Tdp1-/-;hTDP1 cells + 20 nM CPT, ATP luminescence, 48 h; series mostly up to 46.2 µM
Outline: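 Chicken DT40 Tdp1-/- cells complemented with human TDP1, 400 cells/well, exposed to compounds plus 20 nM camptothecin for at least 48 h at 37 C; viability read as ATP content by CellTiter-Glo luminescence.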
For `Cc1ccc(CNC(=O)COc2ccc3c(c2)CCC3)cc1`, the Potency was “inactive”.
In the case of `COc1ccccc1N1CCN(/N=C\C(Br)=C\c2ccccc2)CC1`, the Potency is reported as 8.2 µM (active).
With `c1ccc(CCc2ccccn2)cc1` the Potency was “inactive”.
For `CC(C)N(Cc1nnc(-c2ccc(Cl)cc2)o1)C(=O)C1=COCCO1`, the Potency was 9.2 µM (active).
With `Cc1ccc(S(=O)(=O)N2CCN(C(=O)COC(=O)CNC(=O)c3ccc(C(C)(C)C)cc3)CC2)c(C)c1` the Potency was “inactive”.
In the case of `O=C(NCCc1ccc(F)cc1)c1ccc2nccnc2c1`, the Potency is reported as “inactive”.
In the case of `CC1(C(=O)NS(=O)(=O)c2cccc(F)c2)CCN1C(=O)c1cccc2ccccc12` (stereo not given), the Potency is reported as “inactive”.
For `Cc1cc(C)n(-c2ccc(NC(=O)C3CCCCN3C(=O)c3cccs3)cc2)n1` (stereo not given), the Potency was “inactive”.
In the case of `CC(=O)Nc1ccc(NC(=O)C(C)OC(=O)C2CC(=O)N(CCc3ccccc3)C2)cc1` (stereo not given), the Potency is reported as “inactive”.
For `O=C(/C(=C/c1cccc(Cl)c1)c1nc2ccccc2[nH]1)c1ccccc1`, the Potency was 16.4 µM (active).
In the case of `Cc1c(C(=O)Nc2cccc(-c3nnc4n3CCCCC4)c2)oc2ccccc12`, the Potency is reported as 14.6 µM (active).
In the case of `COc1ccc(C(=O)Nc2ccnn2C2CCN(Cc3ccncc3)CC2)cc1`, the Potency is reported as “inactive”.
In the case of `CCOC(=O)c1ccccc1NS(=O)(=O)c1c(C)nc2sccn2c1=O`, the Potency is reported as “inactive”.
With `CCOc1ccccc1C(=O)NCCCn1ccnc1` the Potency was “inactive”.
In the case of `Cc1ccc(-c2csc(-c3cc(C)on3)n2)cc1`, the Potency is reported as “inactive”.
For `COc1ccccc1-n1c(C)nc2cc(C(=O)NCc3ccc4c(c3)OCO4)ccc21`, the Potency was “inactive”.
With `Nn1c(Cc2cccc3ccccc23)nnc1SCC(=O)N1CC(=O)Nc2ccccc21` the Potency was “inactive”.
With `O=c1[nH]c(CN2CCOCC2)nc2cc(Cl)ccc12` the Potency was “inactive”.
For `Cc1ccc2nc(NC(=O)C3CSC4(C)CCC(=O)N34)sc2c1` (stereo not given), the Potency was “inactive”.
For `O=C(O)/C=C/c1cn(-c2ccccc2)nc1-c1cccs1`, the Potency was “inactive”.
In the case of `CCC(=O)N1CCc2cc(Br)cc(S(=O)(=O)NCc3ccc(Cl)cc3)c21`, the Potency is reported as “inactive”.
For `COc1ccc2c(c1)C(c1cccs1)=NNC(c1cccnc1)=N2`, the Potency was “inactive”.
For `Cn1c2ccccc2c2cc(/C=C(\NC(=O)c3ccccc3)C(=O)NCC(=O)O)ccc21`, the Potency was “inactive”.
With `CCc1cccc(C)c1NC(=O)COC(=O)CNC(=O)c1cccs1` the Potency was “inactive”.
In the case of `Cc1c(OC(C)C(=O)NCC2CCC(C(=O)O)CC2)ccc2c1oc(=O)c1ccccc12` (stereo not given), the Potency is reported as “inactive”.
With `CCCNC(=O)CCn1cc(-c2ccc(OC)cc2)nc1CCN` the Potency was “inactive”.
With `COc1ccc(CN2C(=O)C(CC(=O)NCc3cccc4ccccc34)CC(C(=O)N3CCOCC3)=C2C)cc1` (stereo not given) the Potency was “inactive”.
In the case of `COc1cccc(C=CC(=O)C=CC=Cc2ccccc2)c1`, the Potency is reported as 20.6 µM (active).
In the case of `CCn1ccnc1CNC(=O)CC1C(=O)NCCN1CCCc1ccccc1` (stereo not given), the Potency is reported as “inactive”.
With `CN(C)c1ccc(S(=O)(=O)NCC(=O)NCC2CCCCC2)cc1[N+](=O)[O-]` the Potency was “inactive”.
In the case of `CCC(=O)N1CCc2cc(S(=O)(=O)NC(C(=O)N3CCc4ccccc4C3)C(C)C)ccc21` (stereo not given), the Potency is reported as “inactive”.
With `COc1cc(NC(=O)CCNC(=O)Cn2ccc3ccccc3c2=O)cc(OC)c1OC` the Potency was “inactive”.
With `CC(C)(C)OC(=O)N(Cc1ccco1)S(=O)(=O)c1ccccc1Br` the Potency was “inactive”.
With `Cn1cccc1C(=O)OCC(=O)c1ccc(Br)s1` the Potency was “inactive”.
For `COC(=O)c1ccc(NC(=O)c2cc(Cl)ccc2OC)cc1`, the Potency was “inactive”.
With `Cn1cc(S(=O)(=O)Nc2ccc(Cl)cc2Cl)c(=O)n(C)c1=O` the Potency was 20.6 µM (active).
In the case of `CC(C)c1cc(CN2CCOCC2)cc(C(C)C)c1O`, the Potency is reported as “inactive”.
With `CCOc1ccc(-c2n[nH]c3c2C(c2ccccc2OC)N(c2ccc(Br)cc2)C3=O)cc1` (stereo not given) the Potency was 16.4 µM (active).
With `COc1ccc(Cl)cc1NC(=O)CCC(=O)c1ccc(C)cc1` the Potency was “inactive”.
With `CC(C)(C)OC(=O)CNC(=O)c1[nH]cnc1C(=O)N[C@@H](CCCCN)C(=O)OC(C)(C)C` the Potency was “inactive”.
With `CCCCOc1ccc(C(=O)NO)cc1` the Potency was 10 µM (active).
In the case of `COc1cc(OC)c(NS(=O)(=O)c2cn(C)cn2)cc1Cl`, the Potency is reported as “inactive”.
With `Cc1cccc(C(=O)Nc2ccc(S(=O)(=O)N3CCCCC3c3cccnc3)cc2)c1` (stereo not given) the Potency was 23.1 µM (active).
With `COc1ccc(/C=C/C(=O)NC(=S)NN2CCCCC2c2cccnc2)cc1` (stereo not given) the Potency was “inactive”.
With `C=CCn1c(=S)[nH]c2nc3c(cc2c1=O)COC(C)(C)C3` the Potency was “inactive”.
With `COc1ccc(Cn2ccnc2SCC(=O)NCc2ccco2)cc1` the Potency was “inactive”.
In the case of `C[C@@H]1CN([C@H](C)CO)C(=O)CCCn2cc(nn2)CO[C@H]1CN(C)S(C)(=O)=O`, the Potency is reported as “inactive”.
With `COc1ccc(-c2noc(CSc3nnc(-c4ccccc4)n3-c3ccc(F)cc3)n2)c(OC)c1` the Potency was 11.6 µM (active).
In the case of `Cc1cc(-n2cnc(-c3cn(C)nc3C)n2)no1`, the Potency is reported as “inactive”.
For `CCc1ccc(S(=O)(=O)c2nnn3c2nc(NCc2ccccc2OC)c2cc(Cl)ccc23)cc1`, the Potency was “inactive”.
In the case of `Cc1ccc(Cl)cc1N1CCN(C(=O)c2cn(C)c3ccc(S(=O)(=O)N(C)C4CCCCC4)cc3c2=O)CC1`, the Potency is reported as “inactive”.
For `COCCn1c(SC(C)C(=O)NC2CC2)nnc1-c1cccc(C)c1` (stereo not given), the Potency was “inactive”.
In the case of `CN(C(=O)CCNC(=O)Cn1ccc2ccccc2c1=O)c1ccc(Br)cc1`, the Potency is reported as “inactive”.
With `O=C(NC1CCCCC1)C1c2ccccc2C(=O)N1Cc1ccco1` (stereo not given) the Potency was “inactive”.
With `COc1ccccc1C(=O)NCCn1cc(SCC(=O)NCc2ccco2)c2ccccc21` the Potency was “inactive”.
With `Cc1cc(NC(=O)CCC2COc3ccccc3O2)no1` (stereo not given) the Potency was “inactive”.
In the case of `COc1cccc(NC(=O)C(=O)NCC(c2ccc3c(c2)OCO3)N2CCN(C)CC2)c1` (stereo not given), the Potency is reported as “inactive”.
For `O=C(O)Cc1ccc(NC(=O)Nc2cccc3ccccc23)cc1`, the Potency was “inactive”.
For `CCCCCOc1ccc(/C=C/C(=O)NCCc2nc3ccccc3[nH]2)cc1OC`, the Potency was 16.4 µM (active).
For `CC(=O)Nc1cccc(Nc2nc(-c3cccs3)nc3ccccc23)c1`, the Potency was 16.4 µM (active).
With `COCCn1c(C)cc(C(=O)CSc2ncnc3sc4c(c23)CCC4)c1C` the Potency was “inactive”.
In the case of `NC(=O)CCN1CCN(S(=O)(=O)/C=C/c2ccccc2)CC1`, the Potency is reported as “inactive”.
In the case of `CCNC(=O)c1cc2n(n1)CCCN(Cc1ccc(C)cc1)C2=O`, the Potency is reported as “inactive”.
With `O=C(COC(=O)Cc1ccc([N+](=O)[O-])cc1)NC1CCCCCC1` the Potency was “inactive”.
In the case of `Cc1cnc(C(=O)OCC(=O)Nc2ccc(Cl)cc2Cl)cn1`, the Potency is reported as “inactive”.
